Measured values reported in PubChem BioAssay (Tox21).
Where “and” joins values, the source holds several entries; their conditions need not be identical. Identical values can stand only once. Records with an inconclusive call do not appear. Calls of active or inactive are those of the source. Unless noted, calls come from the whole dose curve; as a rule, active = well fitted curve in the direction sought with a large enough effect in the repeat runs; inconclusive = weak or mixed curves; inactive = no such curve, though single readings can be large; an effect the other way counts as inactive or inconclusive.

Columns and labels:
[1] = qHTS assay to identify small molecule agonists of the hypoxia (HIF-1) signaling pathway - cell viability counter screen (AID 1224844; calls by dose curve; note: nearly all actives have a fitted effect of over 50% in size); conditions: HRE-bla ME-180 viability, CellTiter-Glo luminescence, 17 h; series mostly up to 76.8 µM
Summary of the method: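 Cells (HRE-bla ME-180, 2,000 per well) sat 5 hrs at 37C, got compound for 17 hrs, were read for CCF4-AM FRET, and were finally lysed with CellTiter-Glo for a 30 min room-temperature luminescence read.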

[2] = qHTS assay to identify small molecule agonists of H2AX (AID 1224845; active = well fitted activation curve with a large enough effect in the signal ratio in the repeat runs, not every such curve was filed as active; the % refers to the signal ratio); conditions: CHO-K1 phospho-H2AX Ser139 HTRF, 3 h; series mostly up to 154 µM
Summary of the method: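 Wild-type CHO-K1 cells plated overnight, then exposed 3 hr at 37C to compounds at 15 concentrations (0.76% DMSO). Lysed, then HTRF anti-pH2AX(S139)-cryptate/anti-H2AX-d2 detection after 24 hr at room temperature; emissions 665 and 620 nm.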

[3] = qHTS assay to identify small molecule agonists of the hypoxia (HIF-1) signaling pathway (AID 1224846; active = well fitted activation curve with a large enough effect in the signal ratio in the repeat runs, not every such curve was filed as active; the % refers to the signal ratio); conditions: HRE-bla ME-180 cells, beta-lactamase ratio, 17 h; series mostly up to 76.8 µM
Summary of the method: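 A low-serum medium (0.5% dialyzed FBS) holding 2,000 HRE-bla ME-180 cells per well is preincubated for 5 hrs, dosed with compounds by pintool, and kept a further 17 hrs at 37C, 5% CO2 before CCF4-AM FRET detection of beta-lactamase.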

[4] = qHTS assay to identify small molecule agonists of H2AX - cell viability counter screen (AID 1224847; calls by dose curve; note: top concentration of the series differs between compounds; nearly all actives have a fitted effect of over 30% in size); conditions: CHO-K1 viability, CellTiter-Glo luminescence, 3 h; series mostly up to 154 µM
Summary of the method: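 CHO-K1 cells plated overnight at 37C, then exposed 3 h at 37C to compounds at 15 concentrations (0.76% DMSO final). Viability by CellTiter-Glo luminescence after 30 min at room temperature.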

[5] = qHTS RealTime-Glo MT Cell Viability Assay in HepG2 cells - 24 hour (AID 1224867); conditions: RealTime-Glo luminescence; series mostly up to 76.8 µM; note: nearly all actives have a fitted effect of over 50% in size
Summary of the method: (§1)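 Compound treatment began 5 h after plating HepG2 cells (600/well) with NanoLuc luciferase and prosubstrate. Plates stayed at 37 C for 40 h; luminescence was captured at six time points, 0 h through 40 h.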

[6] = qHTS RealTime-Glo MT Cell Viability Assay in HEK293 cells - 32 hour (AID 1224868); conditions: RealTime-Glo luminescence; series mostly up to 76.8 µM; note: top concentration of the series differs between compounds; nearly all actives have a fitted effect of over 50% in size
Summary of the method: (§2)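 Quantitative high-throughput screen of the Tox21 10K library in HEK293: cells and RealTime-Glo reagents plated together, compound added at 5 h, luminescence monitored through 40 h at 37 C.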

[7] = A CellTox Green Cytotoxicity Assay to monitor cytotoxicity in HEK293 cells - 0 hour (AID 1224869); conditions: CellTox Green fluorescence; series mostly up to 76.8 µM; note: nearly all actives have a fitted effect of over 50% in size
Summary of the method: (§3)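 Fluorescence intensity, read at 0, 8, 16, 24, 32 and 40 h of compound treatment, reflected dye binding to DNA of dead HEK293 cells; compounds (23 nL, DMSO) were added 5 h after plating cells with reagent.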

[8] = qHTS RealTime-Glo MT Cell Viability Assay in HepG2 cells - 40 hour (AID 1224870); conditions: RealTime-Glo luminescence; series mostly up to 76.8 µM; note: nearly all actives have a fitted effect of over 50% in size
Summary of the method: (§4)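 HepG2 cells mixed with RealTime-Glo MT reagents (NanoLuc plus cell-permeant prosubstrate) were seeded at 600 cells/well, incubated 5 h at 37 C/5% CO2, then pinned with compounds in DMSO; nonlytic luminescence tracked viability during 40 h treatment.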

[9] = A CellTox Green Cytotoxicity Assay to monitor cytotoxicity in HEK293 cells - 40 hour (AID 1224871); conditions: CellTox Green fluorescence; series mostly up to 76.8 µM; note: nearly all actives have a fitted effect of over 45% in size
Summary of the method: as §3

[10] = qHTS RealTime-Glo MT Cell Viability Assay in HEK293 cells - 16 hour (AID 1224872); conditions: RealTime-Glo luminescence; series mostly up to 76.8 µM
Summary of the method: as §2

[11] = qHTS RealTime-Glo MT Cell Viability Assay in HepG2 cells - 8 hour (AID 1224873); conditions: RealTime-Glo luminescence; series mostly up to 76.8 µM; note: nearly all actives have a fitted effect of over 55% in size
Summary of the method: as §4

[12] = A CellTox Green Cytotoxicity Assay to monitor cytotoxicity in HepG2 cells - 16 hour (AID 1224876); conditions: CellTox Green fluorescence; series mostly up to 76.8 µM; note: nearly all actives have a fitted effect of over 45% in size
Summary of the method: (§5)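 Using 1536-well format, dye-containing HepG2 suspension was seeded, allowed 5 h at 37 C/5% CO2, dosed by pintool with compounds, positive and negative controls, and imaged for fluorescence across 40 h.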

[13] = qHTS RealTime-Glo MT Cell Viability Assay in HepG2 cells - 32 hour (AID 1224877); conditions: RealTime-Glo luminescence; series mostly up to 76.8 µM; note: nearly all actives have a fitted effect of over 55% in size
Summary of the method: as §1

[14] = A CellTox Green Cytotoxicity Assay to monitor cytotoxicity in HepG2 cells - 24 hour (AID 1224878); conditions: CellTox Green fluorescence; series mostly up to 76.8 µM; note: nearly all actives have a fitted effect of over 45% in size
Summary of the method: as §5

[15] = A CellTox Green Cytotoxicity Assay to monitor cytotoxicity in HepG2 cells - 40 hour (AID 1224879); conditions: CellTox Green fluorescence; series mostly up to 76.8 µM; note: nearly all actives have a fitted effect of over 40% in size
Summary of the method: as §5

[16] = target: Thyrotropin receptor (Homo sapiens) (UniProt P16473); test: qHTS assay to identify small molecule agonists of the thyroid stimulating hormone receptor (TSHR) signaling pathway (AID 1224843; calls by dose curve; note: nearly all actives have a fitted effect of over 45% in size); conditions: TSHR-HEK293 cells, cAMP HTRF, agonist mode, 30 min; series mostly up to 92.4 µM
Chain of Thyrotropin receptor (Homo sapiens) (P16473 whole entry, looked up): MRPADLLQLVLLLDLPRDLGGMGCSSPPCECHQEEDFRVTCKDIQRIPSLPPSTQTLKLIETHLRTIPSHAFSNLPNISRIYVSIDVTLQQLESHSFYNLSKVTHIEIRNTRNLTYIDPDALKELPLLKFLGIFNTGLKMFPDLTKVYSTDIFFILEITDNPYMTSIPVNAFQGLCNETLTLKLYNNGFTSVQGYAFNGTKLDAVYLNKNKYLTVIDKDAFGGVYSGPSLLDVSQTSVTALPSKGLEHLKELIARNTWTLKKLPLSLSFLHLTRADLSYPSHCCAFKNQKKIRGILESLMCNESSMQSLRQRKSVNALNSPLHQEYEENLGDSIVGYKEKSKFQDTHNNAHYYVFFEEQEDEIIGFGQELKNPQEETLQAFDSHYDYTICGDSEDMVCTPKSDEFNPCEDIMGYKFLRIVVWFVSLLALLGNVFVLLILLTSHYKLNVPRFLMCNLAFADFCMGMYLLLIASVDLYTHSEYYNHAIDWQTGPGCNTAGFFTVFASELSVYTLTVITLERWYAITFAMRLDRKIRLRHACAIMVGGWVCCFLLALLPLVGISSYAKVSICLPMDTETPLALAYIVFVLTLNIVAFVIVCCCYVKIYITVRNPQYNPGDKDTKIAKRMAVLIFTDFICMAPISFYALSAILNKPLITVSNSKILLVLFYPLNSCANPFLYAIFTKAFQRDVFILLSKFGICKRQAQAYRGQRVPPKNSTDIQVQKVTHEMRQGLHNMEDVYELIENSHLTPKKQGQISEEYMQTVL
Summary of the method: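 Cell line HEK293 with TSHR; density 800/well. Exposure 30 min RT. Readout HTRF cAMP (cAMP-d2/anti-cAMP-cryptate), 1 h RT before reading.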

[17] = qHTS RealTime-Glo MT Cell Viability Assay in HEK293 cells - 40 hour (AID 1224874); conditions: RealTime-Glo luminescence; max response: stronger effect = lower value; note: nearly all actives have a fitted effect of over 50% in size
Summary of the method: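 Viable HEK293 cells reduce a cell-permeant prosubstrate; the product diffuses out and is consumed by NanoLuc in the medium to give light. Compounds went in after a 5 h incubation and plates were read over the treatment course.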

[18] = A CellTox Green Cytotoxicity Assay to monitor cytotoxicity in HEK293 cells - 24 hour (AID 1224875); conditions: CellTox Green fluorescence; series mostly up to 76.8 µM; note: nearly all actives have a fitted effect of over 45% in size
Summary of the method: as §3

[19] = qHTS assay to identify small molecule antagonists of the estrogen related receptor (ERR) signaling pathway from Tox21 library (AID 1224848); conditions: ERR reporter cell line, luciferase antagonist mode, 18 h; series mostly up to 92.4 µM; note: nearly all actives have a fitted effect of over 50% in size
Summary of the method: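 Screening used an ERR reporter line supplied by NTP, exposed for 18 h at 37 C to library compounds delivered in DMSO. Signal was luciferase luminescence developed with ONE-Glo at room temperature for 30 min.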

[20] = qHTS assay to identify small molecule agonists of the estrogen related receptor (ERR) signaling pathway from Tox21 library (AID 1224849; calls by dose curve; note: nearly all actives have a fitted effect of over 15% in size); conditions: ERR reporter cell line, ONE-Glo luciferase, 18 h; at 92.4 µM (top of the series)
Summary of the method: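 Screening used an NTP-provided ERR luciferase cell line. Compounds in DMSO were added 6 h after seeding and left 18 h at 37 C before a 30 min ONE-Glo step and luminescence reading.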
% is set by controls: 0 for no effect and ±100 for the full control effect.

CCCCCCCCCCCCCCCCCC(=O)O
inactive: Potency [1] | Potency [2] | outcome [3] | Potency [4] | outcome [5] | Potency [6] | Potency [7] | outcome [8] | Potency [9] | outcome [10] | outcome [11] | Potency [12] | outcome [13] | Potency [14] | Potency [15]

NNc1ccccc1
inactive: Potency [16] | outcome [3] | Potency [4] | outcome [5] | Potency [6] | Potency [7] | outcome [8] | Potency [9] | outcome [10] | outcome [11] | max response [17] 3.45% [middle of 5 runs] | Potency [12] | outcome [13] | Potency [14] | Potency [15]

O=C(O)C(Br)Br
inactive: Potency [1] | Potency [2] | outcome [3] | Potency [4] | outcome [5] | Potency [6] | Potency [7] | Potency [9] | outcome [10] | outcome [11] | max response [17] -0.855% and 1.09% | Potency [18] | Potency [12] | Potency [14] | Potency [15]

CCCCC(CC)C(=O)Cl (configuration not stated)
inactive: Potency [16] | outcome [3] | Potency [4] | outcome [5] | Potency [6] | Potency [7] | Potency [9] | outcome [10] | outcome [11] | max response [17] 14.8% and -0.733% | Potency [18] | Potency [12] | outcome [13] | Potency [14] | Potency [15]

ClC(Cl)c1ccccc1
inactive: Potency [1] | Potency [2] | outcome [3] | Potency [4] | Potency [19] | activity change, positive = activation [20] 8.64% and 1.48% | outcome [5] | Potency [6] | Potency [7] | outcome [8] | Potency [9] | outcome [10] | outcome [11] | Potency [12] | outcome [13] | Potency [14] | Potency [15]

CN(C)C(=O)C(c1ccccc1)c1ccccc1
inactive: Potency [1] | Potency [2] | outcome [3] | Potency [4] | outcome [5] | Potency [6] | Potency [7] | outcome [8] | Potency [9] | outcome [10] | outcome [11] | max response [17] 1.04% and -0.357% | Potency [18] | Potency [12] | Potency [14] | Potency [15]

Cc1cc(Cl)ccc1OC(C)C(=O)O (configuration not stated)
inactive: Potency [1] | Potency [2] | outcome [3] | Potency [4] | outcome [5] | Potency [6] | Potency [7] | Potency [9] | outcome [10] | outcome [11] | max response [17] 3.64% and -1.48% | Potency [12] | Potency [14] | Potency [15]
